# Screening data deposited in PubChem BioAssay by several laboratories.
# UGM FP inh = Mtb UDP-galactopyranose mutase inhibition | 320,000 tested, 0.06% active | AID 504406 | inhibition, % at 10 µM | purified UGM, fluorescence polarization probe displacement | P9WIQ1; in the data active means inhibition above about 10%, passing the limit was not always enough
# Target sequence (P9WIQ1 whole entry, looked up): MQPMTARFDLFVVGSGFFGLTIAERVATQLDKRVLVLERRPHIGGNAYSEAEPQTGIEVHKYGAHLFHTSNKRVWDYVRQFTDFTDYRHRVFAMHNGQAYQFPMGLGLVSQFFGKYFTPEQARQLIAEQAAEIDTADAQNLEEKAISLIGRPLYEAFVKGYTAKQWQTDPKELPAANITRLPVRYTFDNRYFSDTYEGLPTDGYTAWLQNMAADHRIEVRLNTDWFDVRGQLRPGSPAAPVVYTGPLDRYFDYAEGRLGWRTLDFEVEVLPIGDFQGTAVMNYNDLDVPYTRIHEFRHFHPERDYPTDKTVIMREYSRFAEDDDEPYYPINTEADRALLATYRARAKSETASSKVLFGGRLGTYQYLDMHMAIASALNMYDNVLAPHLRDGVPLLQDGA
# Mtb FBA inh = inhibits M. tuberculosis FBA enzyme; P9WQA3; purified M. tuberculosis FBA, fluorescence read-out; inhibition, % at 1 µM; 360,000 tested, 2.3% active; AID 588726; in the data active means inhibition above about 27%;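 further: 0% = vehicle and 100% = reference inhibitor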
# GDH-TPI inh = counter-screen for M. tuberculosis FBA inhibitors: GDH-TPI coupled enzymes; GDH-TPI coupled enzyme counterscreen, NADH absorbance; inhibition, % at 4.8 µM; 360,000 tested, 1.2% active; in the data active means inhibition above about 30%;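 further: 0% = DMSO wells and 100% = wells lacking the enzyme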
# RecA splice inh = Mtb RecA intein splicing inhibition. cell-free RecA intein splicing, fluorescence. inhibition, % (test concentration not listed). 290,000 tested, 0.75% active; in the data active means inhibition above about 30%;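 further: 0% = vehicle wells and 100% = reference inhibitor control wells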
# Rv3671c protease = inhibitors of M. tuberculosis serine protease Rv3671c | P9WHR9 | inhibition, % at 5.96 µM | 320,000 tested, 0.048% active; in the data active means inhibition above about 38%;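 further: extracellular domain of Rv3671c used as enzyme; 0% = enzyme with DMSO and 100% = no enzyme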
# Vc quorum ag = induces V. cholerae light production without autoinducers; V. cholerae BH1578 lux reporter, luminescence, 6 h; activation, % at 18.7 µM; 350,000 tested, 0.16% active; AID 588436; in the data active means activation mostly above about 9.7%, no sharp cut-off
# * = called active by the depositor; i = inactive; x = no result given; + = active, no number. An excerpt weighted towards active compounds, which were near 4.1% of everything screened.
SMILES,UGM FP inh,Mtb FBA inh,GDH-TPI inh,RecA splice inh,Rv3671c protease,Vc quorum ag
COc1ccc(/C=C/c2ccncc2)cc1OC,-1,10,21,x,4,i
Cc1ccc(-n2c(N)c(S(=O)(=O)c3ccccc3)c3nc4ccccc4nc32)cc1,1,33*,7,1,-3,-4
Cc1ccccc1-n1c(C)cc(/C=N/NC(=O)c2ccncc2)c1C,-1,-1,31*,2,2,i
CC(=C/c1ccccc1)/C=N/Nc1nc(N2CCOCC2)nc(N2CCOCC2)n1,3,-1,26,-2,-12,-1
CC(=O)Oc1ccc(CN2C(=O)C(CCc3ccccc3)ON=C2c2cnccn2)cc1 (configuration not stated),x,-1,7,x,x,i
CC1(C(=O)NCc2ccc(F)c(F)c2)Cc2c(-c3cccc(C(F)(F)F)c3)ccnc2O1 (configuration not stated),x,-2,-3,x,x,0
COC(=O)Cc1c(C)c2ccc(OCC(=O)NC3CCS(=O)(=O)C3)cc2oc1=O (configuration not stated),-1,140*,7,0,1,i
Cc1ccc(C(=O)N/C(=C\C=C\c2ccccc2)C(=O)NCc2ccco2)cc1,1,4,36*,6,-10,0
Cc1ccc(S(=O)(=O)NC(CC(C)C)C(=O)Oc2ccc3c4c(c(=O)oc3c2)CCC4)cc1 (configuration not stated),-1,+,9,17,-16,i
O=C(c1cnc2ccccc2n1)N1CCN(c2ccc(C(F)(F)F)cn2)CC1,0,-4,31*,2,2,-1
Cc1ccc(/C=N/Nc2nc3ccccc3[nH]2)s1,1,1,39*,9,-1,0
Cc1cc2cc(C(c3nnnn3CC3CCCO3)N3CCCc4ccccc43)c(=O)[nH]c2cc1C (configuration not stated),x,4,34*,-3,x,i
COc1cc(/C=C2\SC(=O)N(c3ccc(O)cc3)C2=O)cc(OC)c1OC,0,-3,48*,-1,-1,0
CCCS(=O)(=O)NC(=O)C1(C)CCCN(C(=O)c2cc(C(C)(C)C)nn2C)C1 (configuration not stated),x,1,8,x,x,0
c1coc(-c2nc3ccccc3nc2-c2ccco2)c1,-2,3,8,-14,-2,5
O=C(O)c1ccc(N=C2NC(=O)C(CO)(CO)S2)cc1,3,0,-3,0,2,0
CCOC(=O)c1sc(=NC(=O)c2ccco2)n(C)c1C,3,1,38*,-8,-6,0
CSc1cc(-c2ccccc2)[nH]c(=O)c1C#N,3,34*,19,-3,5,0
CCN(C(=O)COC(=O)c1cc(Cl)ccc1OC)c1c(N)n(Cc2ccccc2)c(=O)[nH]c1=O,12*,8,5,x,0,i
COCOc1cccc(CN2CCC2(C)C(=O)Nc2ccc(C)c(O)c2)c1 (configuration not stated),x,0,-3,x,x,-3
Cc1ccc(S(=O)(=O)/N=C2/NC(=O)/C(=C\c3ccccc3)S2)cc1,5,0,39*,x,-36,-2
CN(C(=O)/C=C/c1ccco1)c1ccccc1C(=O)O,0,5,32*,-2,-3,1
Cc1cc(N2CCN(C)CC2)nc2ccc(NC(=O)CCC(=O)NCCCOC(C)C)cc12,0,25,4,-4,4,-1
CCOC(=O)/C(=N\Nc1ccc(Br)cc1)N1CC(C)OC(C)C1 (configuration not stated),1,-4,37*,-2,2,0
COC(=O)CSc1nc(N)c2c3c(sc2n1)C(c1ccccc1)SC(c1ccccc1)C3 (configuration not stated),-1,0,10,36*,-14,0
SMILES,UGM FP inh,Mtb FBA inh,GDH-TPI inh,RecA splice inh,Rv3671c protease,Vc quorum ag
Clc1ccc(CSc2nnc(-c3ccncc3)o2)c(Cl)c1,-5,-3,9,2,0,-1
CN(C)S(=O)(=O)c1cccc(COC(=O)CNC(=O)c2ccc(Br)o2)c1,x,1,-9,x,x,1
CC(O)/C=C/C1OC(=O)CC1Nc1ccc(C=O)cc1 (configuration not stated),-1,0,34*,-3,8,-1
CCCOc1ccc2c(C)c(CC(=O)OC)c(=O)oc2c1,-2,121*,24,-4,8,i
CCCCNC(=O)C1CCC(CNS(=O)(=O)c2c(C)cc(C)cc2C)CC1 (configuration not stated),2,8,9,2,0,0
CC(C)Cn1c(S(=O)(=O)O)nc2ccccc21,2,2,-10,-1,-17,i
CC1(C)Cc2cccc(OCC(=O)N3CCN(c4ccc(F)cc4)CC3)c2O1,2,-1,4,1,0,i
